# Hits are enriched below; roughly 19% of the tested compounds scored in any of these assays.
# VP16 counter = VP16 counterscreen qHTS for inhibitors of ROR gamma transcriptional activity; Drosophila S2 Gal4-VP16 UAS-luciferase, luminescence, 20 h; AID 2546, 2010; 310,000 compounds, 3.5% hits; Potency, µM (titrated, usually from 53.6 µM), usual class: inhibitors;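 also: Gal4-VP16 expression switched on by copper sulfate through the metallothionein promoter; nearly all actives have a fitted effect of over 50% in size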
# RORgamma inh = qHTS for inhibitors of ROR gamma transcriptional activity; 310,000 compounds, 5.4% hits; Drosophila S2 Gal4-RORgamma UAS-luciferase reporter, 20 h; Nuclear receptor ROR-gamma (Mus musculus), P51450; Potency, µM (top dose mostly 53.6 µM), actives largely listed as inhibitors; also: nearly all actives have a fitted effect of over 60% in size
#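 In this cell-based reporter format, copper sulfate (700 uM final) drives Gal4–ROR gamma fusion expression from a metallothionein promoter in Drosophila Schneider cells; compounds preincubated 1 hr, reporter read after 20 hr at ambient temperature.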
# TDP1 block = qHTS Assay for Inhibitors of Tyrosyl-DNA Phosphodiesterase (TDP1). Tyrosyl-DNA phosphodiesterase 1 (Homo sapiens), Q9NUW8. recombinant TDP1, AlphaScreen DNA substrate cleavage. Potency, µM (series often up to 130 µM), actives largely listed as inhibitors. 350,000 compounds, 0.28% hits. AID 485290, 2010; also: nearly all actives have a fitted effect of over 40% in size
# Target sequence (Q9NUW8 whole entry, looked up): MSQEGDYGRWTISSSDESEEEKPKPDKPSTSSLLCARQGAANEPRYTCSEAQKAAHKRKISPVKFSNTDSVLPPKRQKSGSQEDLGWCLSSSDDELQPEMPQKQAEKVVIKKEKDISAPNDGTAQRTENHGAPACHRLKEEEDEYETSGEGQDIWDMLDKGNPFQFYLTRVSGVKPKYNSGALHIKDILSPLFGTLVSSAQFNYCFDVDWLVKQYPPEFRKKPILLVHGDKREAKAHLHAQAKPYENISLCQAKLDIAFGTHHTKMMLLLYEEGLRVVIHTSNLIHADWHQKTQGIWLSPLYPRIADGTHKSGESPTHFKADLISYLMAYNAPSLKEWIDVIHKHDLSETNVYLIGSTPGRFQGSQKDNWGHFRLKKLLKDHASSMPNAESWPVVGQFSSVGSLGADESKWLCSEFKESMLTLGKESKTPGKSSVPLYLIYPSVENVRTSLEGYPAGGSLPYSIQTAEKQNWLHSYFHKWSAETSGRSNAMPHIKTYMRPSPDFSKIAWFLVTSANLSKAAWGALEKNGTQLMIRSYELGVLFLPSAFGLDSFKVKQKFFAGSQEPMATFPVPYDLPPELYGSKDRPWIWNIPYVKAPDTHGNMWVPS
#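 Enzyme-compound mixtures sat 15 min at room temperature, followed by a 5 min reaction with 15 nM final substrate and 10 min with AlphaScreen beads. Recombinant human Tdp1 was used at 1 nM final.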
# DT40 TDP1 no CPT = qHTS for Inhibitors of human tyrosyl-DNA phosphodiesterase 1 (TDP1): qHTS in cells in absence of CPT. DT40 Tdp1-/- hTDP1 cells, no CPT, ATP luminescence, 48 h. 420,000 compounds, 15% hits. Potency, µM (doses to about 46.2 µM), most hits filed as inhibitors. AID 686978, 2013; also: nearly all actives have a fitted effect of over 55% in size
#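 A cellular qHTS used chicken DT40 cells lacking endogenous Tdp1 but carrying stably transfected human TDP1. Compounds were applied without camptothecin, and cell growth kinetics were judged by ATP-dependent luminescence after ≥48 hr.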
# DT40 TDP1 CPT = qHTS for Inhibitors of human tyrosyl-DNA phosphodiesterase 1 (TDP1): qHTS in cells in presence of CPT; chicken DT40 Tdp1-/-;hTDP1 cells + 20 nM CPT, ATP luminescence, 48 h; Potency, µM (highest dose often 46.2 µM), actives largely listed as inhibitors; 420,000 compounds, 12% hits; AID 686979, 2013; also: nearly all actives have a fitted effect of over 55% in size
#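 Chicken DT40 Tdp1-/- cells stably complemented with human TDP1 were seeded at 400 cells/well in medium containing 20 nM camptothecin, exposed to pin-transferred compounds, and grown at 37 °C for at least 48 hr. Viability was read as ATP luminescence.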
# A number is an active result; i = inactive; ? = inconclusive; nt = not tested or not shown; [ ] = remark or other dose. Calls follow the shape of the dose curve; as a rule, active = well fitted curve in the direction sought with a large enough effect; inconclusive = small, poorly fitted or top-dose-only effect, or another doubt; inactive = no such curve, though single readings can be large; an effect the other way counts as inactive or inconclusive.
SMILES,VP16 counter,RORgamma inh,TDP1 block,DT40 TDP1 no CPT,DT40 TDP1 CPT
CC(=O)Nc1cccc(N(C)C)c1,i,i[10 µM],i,i,i
Cc1ccc(NC(=O)COC(=O)C2CCN(c3ccc(C(F)(F)F)cn3)CC2)cc1C,nt,nt,nt,i,i
O=S(=O)(c1ccc(SCc2ccccc2)nc1)N1CCCCC1,nt,nt,i,i,i
Cc1ccc2c(c1)N(CCC(=O)NCc1cccs1)C(=O)C(C)O2 (configuration not stated),?,i,i,i,?
CCC(=O)NC(c1ccc(N(C)C)cc1)c1c(O)ccc2ccccc12 (configuration not stated),i[10 µM],i,i,?,i
COc1ccc(-c2ccc(C(C)=O)cc2)cc1[C@H]1[C@@H]2C=CCC[C@@]2(C)C(=O)N1Cc1ccccc1,i,i,i,i,?
CC1CCCN(CCCNC(=O)C2CCC(CNS(=O)(=O)c3cccc4nsnc34)CC2)C1 (configuration not stated),i,i,i,i,i
CC1CCC(C(C)C)C(NC(=O)c2ccncc2)C1 (configuration not stated),nt,nt,nt,i,i
Cc1[nH]c2ccccc2c1SCc1nnc(SCc2ccc(Cl)cc2)n1C,i,i,i,?,?
Cc1cccc(C)c1NC(=O)C(c1ccnc2ccccc12)N1CCN(C)CC1 (configuration not stated),nt,nt,nt,18.4µM,?
O=c1cc(CSc2ccccn2)c2ccccc2[nH]1,i,i,i,i,i
CCOC(=O)C(CC)Sc1ccc2nnc(-c3ccc(F)cc3)n2n1 (configuration not stated),nt,nt,i,?,20µM
C=CCN(c1ccc(C(=O)Nc2cccc(C)c2)cc1)S(C)(=O)=O,i,i,i,i,i
COc1ccc(C(=O)NCc2ccc3c(c2)CCN3C(=O)c2ccccc2)cc1,nt,nt,i,23µM,23µM
CC(C)n1c(=S)[nH]c2ccccc21,?,?,i,i,i
COc1cc(-c2cnc3c(NC=O)cc(-c4ccc(C)cc4)cn23)cc(OC)c1OC,nt,nt,nt,0.103µM,0.164µM
CC(C)OP(=O)(c1ccc(N(C)C)cc1)C(O)c1ccc(N(C)C)cc1 (configuration not stated),i,i,nt,i,i
COc1ccc(N(CC(=O)Nc2ccc(F)c(F)c2)S(=O)(=O)c2c(C)n[nH]c2C)cc1,i,i,i,i,i
Cc1cccc(NCC(=O)c2c(N)n(C)c(=O)n(C)c2=O)c1C,i,i,i,?,i
CCOC1=C2[C@@H](CN(S(=O)(=O)c3ccc(C)cc3)[C@H]2c2cccc3ccccc23)[C@H]2C(=O)N(C)C(=O)[C@H]2C1,nt,nt,nt,i,i
C=C(C)[C@@H]1CCC2(C(=O)O)CC[C@]3(C)[C@H](CC[C@@H]4[C@@]5(C)CCC(=O)C(C)(C)[C@@H]5CC[C@]43C)[C@@H]12 (some centres not stated),i,i,i,3.7µM,2.9µM
CCOC(=O)c1cccc(NC(=O)CCn2c(-c3ccc(F)cc3)cc(C(=O)OCC)c2C)c1,nt,nt,i,13µM,21µM
Cc1cc(-c2ccc(N3C(=O)CCC3=O)c(C)c2)ccc1N1C(=O)CCC1=O,i,?,i,i,i
N#Cc1ccccc1NC(=O)C(=O)NCC(c1cccnc1)N1CCc2ccccc21 (configuration not stated),nt,nt,i,16µM,21µM
Cc1cc(C)n(CC(O)COc2ccc(Cl)cc2Cl)n1 (configuration not stated),i,i,nt,20.6µM,?
SMILES,VP16 counter,RORgamma inh,TDP1 block,DT40 TDP1 no CPT,DT40 TDP1 CPT
O=C(NCc1ccncc1)c1ccc(OCc2ccccc2)cc1,nt,nt,nt,13µM,20.6µM
COCc1cc(C)nc(OCC(=O)N/N=C/c2ccc(OC)c(OC)c2)c1C#N,i,i,i,i,i
COCCCNC(=S)N(CCCO)Cc1cc2cc3c(cc2[nH]c1=O)OCCO3,i,i,nt,i,i
Cc1ccc(CNC(=O)C2CCN(Cc3nc(-c4cccc(Br)c4)oc3C)CC2)cc1,nt,nt,i,?,?
CCCC(=O)N1CCN(c2ccc(NC(=O)C(C)(C)C)cc2)CC1,i,i,i,i,i
Cc1ccc(C23CC4CC(CC(C(N)=O)(C4)C2)C3)cc1,i,i,i,i,i
CC(OC(=O)c1cc(S(=O)(=O)N(C)C)ccc1N1CCCC1)C(=O)NCc1ccccc1 (configuration not stated),i,i,i,i,i
Cc1ccc(-c2nnc(SCC(=O)N/N=C/c3c(C)nn(-c4ccccc4)c3C)n2-c2ccc(C)cc2)cc1,i,i,i,?,?
S=C1NC2(CCCCC2)Cc2ccccc21,?,1.12µM,i,?,?
Cc1ccc(Sc2ccc(/C=N/O)cc2[N+](=O)[O-])cc1,i,i,i,?,?
Cc1ccc(C23CC4CC(CC(CC(=O)NC(C)(C)CO)(C4)C2)C3)cc1,i,i,nt,15µM,26µM
Nc1ncnc2c1c(-c1ccc(Oc3ccccc3)cc1)cn2C1CCCC1,?,i,i,18µM,?
CCN(CC)C(=O)Cn1c(=O)cc(C)c2c(C)nn(-c3cccc(Cl)c3C)c21,nt,nt,i,11.6µM,14.6µM
O=c1[nH]c(=S)[nH]c2c1C(c1ccc(F)cc1)OC(CCc1ccccc1)C2 (configuration not stated),nt,nt,nt,?,i
COc1ccc(/C=C/c2nc(C#N)c(N3CCC(C)CC3)o2)cc1OC,nt,nt,i,23µM,16µM
Cc1noc(C)c1COc1ccccc1C(=O)N(C)Cc1ccc(C(C)(C)C)cc1,nt,nt,i,6.5µM,7.3µM
N=c1c2c(ncn1CCCO)Oc1ccc3ccccc3c1C2c1ccccc1 (configuration not stated),i,i,i,?,?
COc1cccc(NC(=O)c2cnc(SCC(=O)N3CCOCC3)n(C)c2=O)c1,nt,nt,i,15µM,15µM
COc1ccc(-c2c(C)nn(-c3ccccc3)c2NC(C)=O)cc1OC,i,i,nt,i,i
N#Cc1cccc(NC(=O)c2nc(-c3ccccc3)n(-c3ccccc3)n2)c1,i,i,i,18.4µM,?
COc1ccc(N(C(=O)/C=C/C(=O)Nc2cc(C)on2)C(C(=O)NC2CCCC2)c2ccccc2C)cc1 (configuration not stated),i,i[10 µM],i,21µM,?
CC(=O)c1ccc(NC(=O)CCc2c(C)nn(-c3ccc(N4CCOCC4)nn3)c2C)cc1,?,i,i,?,?
CC(=O)N(C)c1ccc(NC(=S)Nc2cccc3ccccc23)cc1,?,?,i,?,23µM

# Bioassay records deposited in PubChem by National Center for Advancing Translational Sciences (NCATS).
